Results as given in PubChem BioAssay AID1159580 (chemical genetic matrix, 2015).
The campaign covered roughly 5,500 compounds. About 2,000 (36%) were called active. About 18% were inconclusive and are not listed. Cut-off read from the data, not from the text of the source: active = normalized growth mostly below about 0.91 (no sharp cut-off); inconclusive = no clear call, values can overlap the other calls; inactive = mostly above about 0.92. Some of the results follow.

Experiment: chemical genetic growth profiling, strain panel (AID 1159580);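 note: tested at 20 µM; growth read once vehicle control cultures reached saturation at 30 °C; 1 = growth at the plate median or of vehicle wells; lower values mean less growth of the strain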
Details: growth OD
[1] = S. cerevisiae deletion strains, locus YBR021W, strain FUR4, hits give low values
[2] = S. cerevisiae deletion strains, locus YBR229C, strain ROT2, hits give low values
[3] = S. cerevisiae deletion strains, locus YCL029C, strain bik1, hits give low values
[4] = S. cerevisiae deletion strains, locus YDL035C, strain GPR1, hits give low values
[5] = S. cerevisiae deletion strains, locus YDL074C, strain BRE1, hits give low values
[6] = S. cerevisiae deletion strains, locus YDL101C, strain DUN1, hits give low values
[7] = S. cerevisiae deletion strains, locus YDL185W, strain tfp1, hits give low values
[8] = S. cerevisiae deletion strains, locus YDL192W, strain arf1, hits give low values
[9] = S. cerevisiae deletion strains, locus YDR101C, strain arx1, hits give low values
[10] = S. cerevisiae deletion strains, locus YDR150W, strain NUM1, hits give low values
[11] = S. cerevisiae deletion strains, locus YDR162C, strain NBP2, hits give low values
[12] = S. cerevisiae deletion strains, locus YDR318W, strain mcm21, hits give low values
[13] = S. cerevisiae deletion strains, locus YDR388W, hits give low values
[14] = S. cerevisiae deletion strains, locus YDR502C, strain sam2, hits give low values
[15] = S. cerevisiae deletion strains, locus YEL061C, strain CIN8, hits give low values
[16] = S. cerevisiae deletion strains, locus YER110C, hits give low values
[17] = S. cerevisiae deletion strains, locus YER155C, strain BEM2, hits give low values
[18] = S. cerevisiae deletion strains, locus YER167W, strain BCK2, hits give low values
[19] = S. cerevisiae deletion strains, locus YGL078C, strain dbp3, hits give low values
[20] = S. cerevisiae deletion strains, locus YGL086W, strain mad1, hits give low values
[21] = S. cerevisiae deletion strains, locus YGL248W, strain PDE1, hits give low values
[22] = S. cerevisiae deletion strains, locus YGR078C, strain PAC10, hits give low values
[23] = S. cerevisiae deletion strains, locus YGR135W, strain pre9, hits give low values
[24] = S. cerevisiae deletion strains, locus YGR252W, strain gcn5, hits give low values
[25] = S. cerevisiae deletion strains, locus YHR030C, strain SLT2, hits give low values
[26] = S. cerevisiae deletion strains, locus YHR079C, strain IRE1 (second series), hits give low values
[27] = S. cerevisiae deletion strains, locus YHR094C, strain hxt1, hits give low values
[28] = S. cerevisiae deletion strains, locus YHR129C, strain ARP1, hits give low values
[29] = S. cerevisiae deletion strains, locus YHR200W, strain rpn10, hits give low values
[30] = S. cerevisiae deletion strains, locus YIL066C, strain RNR3, hits give low values
[31] = S. cerevisiae deletion strains, locus YIL073C, strain SPO22, hits give low values
[32] = S. cerevisiae deletion strains, locus YIL125W, strain kgd1, hits give low values
[33] = S. cerevisiae deletion strains, locus YIR030C, strain dcg1, hits give low values
[34] = S. cerevisiae deletion strains, locus YJL095W, strain BCK1, hits give low values
[35] = S. cerevisiae deletion strains, locus YJL134W, strain LCB3, hits give low values
[36] = S. cerevisiae deletion strains, locus YJL168C, strain set2, hits give low values
[37] = S. cerevisiae deletion strains, locus YJL187C, strain SWE1 (second series), hits give low values
[38] = S. cerevisiae deletion strains, locus YJR043C, strain POL32, hits give low values
[39] = S. cerevisiae deletion strains, locus YJR075W, strain HOC1, hits give low values
[40] = S. cerevisiae deletion strains, locus YKL009W, strain mrt4, hits give low values
[41] = S. cerevisiae deletion strains, locus YKL068W, hits give low values
[42] = S. cerevisiae deletion strains, locus YKL085W, strain MDH1 (second series), hits give low values
[43] = S. cerevisiae deletion strains, locus YKL085W, strain MDH1, hits give low values
[44] = S. cerevisiae deletion strains, locus YKL190W, strain CNB1, hits give low values
[45] = S. cerevisiae deletion strains, locus YKR001C, strain vps1, hits give low values
[46] = S. cerevisiae deletion strains, locus YLR039C, strain RIC1, hits give low values
[47] = S. cerevisiae deletion strains, locus YLR058C, strain SHM2, hits give low values
[48] = S. cerevisiae deletion strains, locus YLR102C, strain apc9, hits give low values
[49] = S. cerevisiae deletion strains, locus YLR262C, strain YPT6, hits give low values
[50] = S. cerevisiae deletion strains, locus YLR268W, strain sec22, hits give low values
[51] = S. cerevisiae deletion strains, locus YLR330W, strain CHS5, hits give low values
[52] = S. cerevisiae deletion strains, locus YLR342W, strain FKS1 (second series), hits give low values
[53] = S. cerevisiae deletion strains, locus YLR371W, strain rom2, hits give low values
[54] = S. cerevisiae deletion strains, locus YLR418C, strain cdc73, hits give low values
[55] = S. cerevisiae deletion strains, locus YML016C, strain PPZ1, hits give low values
[56] = S. cerevisiae deletion strains, locus YML032C, strain rad52, hits give low values
[57] = S. cerevisiae deletion strains, locus YML124C, strain tub3, hits give low values
[58] = S. cerevisiae deletion strains, locus YMR078C, strain ctf18, hits give low values
[59] = S. cerevisiae deletion strains, locus YMR223W, strain ubp8, hits give low values
[60] = S. cerevisiae deletion strains, locus YMR307W, strain GAS1, hits give low values
[61] = S. cerevisiae deletion strains, locus YNL067W, strain RPL9B, hits give low values
[62] = S. cerevisiae deletion strains, locus YNL128W, strain TEP1, hits give low values
[63] = S. cerevisiae deletion strains, locus YNL153C, strain GIM3, hits give low values
[64] = S. cerevisiae deletion strains, locus YNL233W, strain BNI4, hits give low values
[65] = S. cerevisiae deletion strains, locus YNL250W, strain rad50, hits give low values
[66] = S. cerevisiae deletion strains, locus YNL271C, strain bni1, hits give low values
[67] = S. cerevisiae deletion strains, locus YNL298W, strain CLA4, hits give low values
[68] = S. cerevisiae deletion strains, locus YNL307C, strain MCK1, hits give low values
[69] = S. cerevisiae deletion strains, locus YNR052C, strain pop2, hits give low values
[70] = S. cerevisiae deletion strains, locus YOL012C, strain htz1
[71] = S. cerevisiae deletion strains, locus YOL147C, strain pex11, hits give low values
[72] = S. cerevisiae deletion strains, locus YOR061W, strain CKA2, hits give low values
[73] = S. cerevisiae deletion strains, locus YOR069W, strain VPS5, hits give low values
[74] = S. cerevisiae deletion strains, locus YOR136W, strain idh2, hits give low values
[75] = S. cerevisiae deletion strains, locus YOR144C, strain elg1, hits give low values
[76] = S. cerevisiae deletion strains, locus YOR184W, strain ser1, hits give low values
[77] = S. cerevisiae deletion strains, locus YOR316C, strain cot1, hits give low values
[78] = S. cerevisiae deletion strains, locus YPL055C, strain LGE1, hits give low values
[79] = S. cerevisiae deletion strains, locus YPL241C, strain CIN2, hits give low values
[80] = S. cerevisiae deletion strains, locus YPR119W, strain clb2, hits give low values
[81] = S. cerevisiae deletion strains, locus YPR141C, strain kar3, hits give low values
[82] = S. cerevisiae deletion strains, locus YPR163C, strain tif3, hits give low values
[83] = S. cerevisiae deletion strains, locus YPR167C, strain met16, hits give low values
[84] = S. cerevisiae deletion strains, strain wtn01, hits give low values
[85] = S. cerevisiae strains, strain wild type, hits give low values

Measured: normalized growth

C=C(C)C1CCC(C)(O)C2CC3OC3(C)C2C1 (stereo unspecified)
inactive: S. cerevisiae deletion strains, locus YAL013W, strain DEP1, hits give low values 1.01 | [1] 1.02 | [2] 1.01 | [3] 1.02 | [4] 1.01 | [5] 0.99 | [6] 0.999 | S. cerevisiae deletion strains, locus YDL134C, strain PPH21, hits give low values 1 | [7] 1.01 | [8] 1.02 | [9] 1 | [10] 1.02 | [11] 0.995 | [12] 1.02 | [13] 1.01 | [14] 1.01 | [15] 1 | [16] 1.01 | [17] 0.999 | [18] 1.01 | [19] 1.01 | [20] 1.02 | [21] 1 | [22] 0.995 | [23] 1 | S. cerevisiae deletion strains, locus YGR229C, strain SMI1, hits give low values 1.03 | [24] 1.01 | [25] 1 | [26] 1.01 | [27] 1.01 | [28] 1 | [29] 1.01 | [30] 1.01 | [31] 1.07 | [32] 1.01 | [33] 1 | [34] 0.978 | [35] 1.01 | [36] 1 | [37] 1.01 | [38] 1.03 | [39] 1.06 | [40] 1.02 | [41] 1.01 | [42] 1 | [43] 1 | [44] 1 | [45] 1.02 | [46] 0.992 | [47] 1.01 | [48] 1.01 | [49] 0.999 | [50] 1.01 | [51] 1 | [52] 1.04 | [53] 1.01 | [54] 0.992 | [55] 0.995 | [56] 1.02 | [57] 1.01 | [58] 1.01 | [59] 1.01 | S. cerevisiae deletion strains, locus YMR263W, strain SAP30, hits give low values 1 | [60] 1.03 | [61] 1.02 | [62] 0.99 | [63] 1 | [64] 0.998 | [65] 1.02 | [66] 1.01 | [67] 1.01 | [68] 1.02 | S. cerevisiae deletion strains, locus YNL322C, strain KRE1, hits give low values 1.01 | [69] 1.02 | S. cerevisiae deletion strains, locus YOL006C, strain TOP1, hits give low values 0.996 | [70] 0.919 | [71] 1.01 | [72] 1 | [73] 1.01 | [74] 1.03 | [75] 1.01 | [76] 1.03 | [77] 1.01 | [78] 1 | [79] 1 | [80] 1.01 | [81] 1.01 | [82] 1.02 | [83] 1.01 | [84] 1 | [85] 1.04

CC(C)CC1NC(=O)CNC1=O (stereo unspecified)
inactive: [1] 1.03 | [2] 0.953 | [3] 0.965 | [4] 0.992 | [5] 1.04 | [6] 0.974 | [7] 0.963 | [8] 0.992 | [9] 1.01 | [10] 0.984 | [11] 0.937 | [12] 0.98 | [13] 0.989 | [14] 0.987 | [15] 0.989 | [16] 0.976 | [17] 1.01 | [18] 1 | [19] 0.978 | [20] 1.03 | [21] 0.981 | [22] 0.969 | [23] 0.966 | [24] 0.958 | [25] 1 | [26] 1.01 | [27] 0.972 | [28] 0.997 | [29] 0.971 | [30] 0.981 | [31] 0.986 | [32] 0.987 | [33] 0.995 | [34] 0.964 | [35] 0.992 | [36] 0.991 | [37] 0.969 | [38] 0.977 | [39] 0.993 | [40] 1.02 | [41] 0.985 | [42] 1.02 | [43] 1.02 | [44] 0.981 | [45] 1.01 | [46] 0.964 | [47] 0.979 | [48] 0.993 | [49] 0.938 | [50] 1.01 | [51] 1 | [52] 1.05 | [53] 0.98 | [54] 0.974 | [55] 0.99 | [56] 0.959 | [57] 0.982 | [58] 0.964 | [59] 0.988 | [60] 1.02 | [61] 0.971 | [62] 0.969 | [63] 0.951 | [64] 0.997 | [65] 0.988 | [66] 0.983 | [67] 0.973 | [68] 0.984 | [69] 0.981 | [70] 0.849 | [71] 0.99 | [72] 0.968 | [73] 0.996 | [74] 1.01 | [75] 0.978 | [76] 0.974 | [77] 0.976 | [78] 1.01 | [79] 0.992 | [80] 0.985 | [81] 0.984 | [82] 0.974 | [83] 1 | [84] 1.02 | [85] 0.985
